{
  "source": "paper PMC4336329",
  "about": "(PLoS ONE, 2015)",
  "note": "In all, about 310,000 compounds went through this assay and about 14,000 (4.5%) showed an effect of 50% or more. Effects have a minus sign here. Only a selection was taken, and strong results are over-represented in it overall.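 Further: peak tail current of the secondary pulse compared with the same well before compound.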",
  "data": [
    {"target": "human ether-à-go-go-related gene (hERG) potassium channel (human, UniProt Q12809)", "sequence (Q12809 whole entry, looked up)": "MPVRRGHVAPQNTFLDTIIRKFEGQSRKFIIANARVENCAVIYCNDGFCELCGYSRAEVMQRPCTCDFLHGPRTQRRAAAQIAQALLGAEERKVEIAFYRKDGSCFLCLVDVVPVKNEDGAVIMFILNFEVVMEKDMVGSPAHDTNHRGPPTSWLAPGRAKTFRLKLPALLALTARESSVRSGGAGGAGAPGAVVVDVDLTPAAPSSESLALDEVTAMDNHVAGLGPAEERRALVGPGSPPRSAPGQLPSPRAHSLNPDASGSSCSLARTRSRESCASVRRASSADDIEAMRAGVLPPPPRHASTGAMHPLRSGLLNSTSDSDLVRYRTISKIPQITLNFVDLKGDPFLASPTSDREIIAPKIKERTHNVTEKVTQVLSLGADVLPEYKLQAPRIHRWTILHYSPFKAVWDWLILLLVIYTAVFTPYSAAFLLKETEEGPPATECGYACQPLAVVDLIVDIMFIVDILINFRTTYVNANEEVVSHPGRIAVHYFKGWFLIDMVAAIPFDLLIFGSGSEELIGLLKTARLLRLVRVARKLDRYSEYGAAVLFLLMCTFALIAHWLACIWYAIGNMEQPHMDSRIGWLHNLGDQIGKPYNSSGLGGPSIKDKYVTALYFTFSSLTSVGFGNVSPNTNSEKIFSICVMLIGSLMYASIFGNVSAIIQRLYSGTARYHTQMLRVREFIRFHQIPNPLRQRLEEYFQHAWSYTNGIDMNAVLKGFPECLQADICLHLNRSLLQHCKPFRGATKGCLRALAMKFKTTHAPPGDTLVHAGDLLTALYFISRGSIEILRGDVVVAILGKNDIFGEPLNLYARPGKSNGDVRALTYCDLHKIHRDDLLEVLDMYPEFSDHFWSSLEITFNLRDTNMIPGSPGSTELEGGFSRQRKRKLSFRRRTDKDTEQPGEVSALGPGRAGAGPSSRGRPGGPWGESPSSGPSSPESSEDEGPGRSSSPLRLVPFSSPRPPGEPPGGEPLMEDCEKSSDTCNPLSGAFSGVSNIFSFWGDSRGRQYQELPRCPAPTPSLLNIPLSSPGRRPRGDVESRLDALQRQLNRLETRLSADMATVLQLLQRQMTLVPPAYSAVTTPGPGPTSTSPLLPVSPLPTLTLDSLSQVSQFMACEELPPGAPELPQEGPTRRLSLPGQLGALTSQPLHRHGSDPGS", "assay": "primary screen, population patch clamp on CHO cells stably expressing hERG; higher = less effect of the substance", "units": {"hERG current change (%, negative = inhibition) at 10uM": "%"}, "values": [
      {"smiles": "CCOc1ccc(NC(=O)c2ccc(Br)o2)c([N+](=O)[O-])c1", "hERG current change (%, negative = inhibition) at 10uM": 5.5},
      {"smiles": "CCCNC(=O)C(Cc1cccc(Cl)c1)NC(=O)c1ccc(C#N)cc1", "note": "(centres unmarked)", "hERG current change (%, negative = inhibition) at 10uM": -11},
      {"smiles": "CCc1cccc(OCCCn2ccnc2)c1.O=C(O)C(=O)O", "hERG current change (%, negative = inhibition) at 10uM": -25.7},
      {"smiles": "COC(=O)c1ccc(/C=C/C(=O)OCC(=O)Nc2ncc(Cl)cc2Cl)cc1", "hERG current change (%, negative = inhibition) at 10uM": -19.9},
      {"smiles": "COc1ccc(CNCc2cn(-c3cccc(F)c3)nc2-c2ccc(C)o2)cc1", "hERG current change (%, negative = inhibition) at 10uM": -55.5},
      {"smiles": "Cc1cc(C)n(CC(=O)NNC(=O)c2ccc(NC(=O)CC#N)cc2)n1", "hERG current change (%, negative = inhibition) at 10uM": 5.56},
      {"smiles": "CCCn1ncc([C@@H]2C[C@H]3CN(Cc4cccc(Cl)c4)C(=O)[C@]34CCCN24)c1C", "hERG current change (%, negative = inhibition) at 10uM": -43.6},
      {"smiles": "C=CCNC1=C(Cl)C(=O)c2ccccc2C1=O", "hERG current change (%, negative = inhibition) at 10uM": 4.26},
      {"smiles": "Cn1c(SCC(N)=O)nnc1-c1ccc(S(=O)(=O)N2CCCC2)cc1", "hERG current change (%, negative = inhibition) at 10uM": 4.87},
      {"smiles": "CC(O)C(=O)N/N=C/c1ccccc1C(=O)O", "note": "(centres unmarked)", "hERG current change (%, negative = inhibition) at 10uM": 14},
      {"smiles": "CCC1(c2ccccc2)NC(=O)N(CC(=O)c2ccc3c(c2)OCO3)C1=O", "note": "(centres unmarked)", "hERG current change (%, negative = inhibition) at 10uM": -4.15},
      {"smiles": "O=C(N/N=C/c1ccc(OC(F)F)cc1OC(F)F)c1cccc(S(=O)(=O)N2CCOCC2)c1", "hERG current change (%, negative = inhibition) at 10uM": -33.1},
      {"smiles": "Cc1ccc(NC(=O)Cn2ccc([N+](=O)[O-])n2)cc1C", "hERG current change (%, negative = inhibition) at 10uM": 14.2},
      {"smiles": "COc1ccc(C(=S)N2CCCC2)cc1Br", "hERG current change (%, negative = inhibition) at 10uM": -7.39},
      {"smiles": "O=C(COC(=O)/C=C/c1cccc(C(F)(F)F)c1)NCc1ccco1", "hERG current change (%, negative = inhibition) at 10uM": 13.5},
      {"smiles": "Cc1ccc(CNC(=O)CNS(=O)(=O)c2ccc3nc(C)sc3c2)cc1", "hERG current change (%, negative = inhibition) at 10uM": -64.6},
      {"smiles": "Br.CC(C)(C)c1ccc(OCC(=O)NN2Cc3ccccc3C2=N)cc1", "hERG current change (%, negative = inhibition) at 10uM": -65.5},
      {"smiles": "Cc1ccc(NC(=O)[C@@H](C)NC(=O)[C@@H]2Cc3ccccc3CN2)cc1", "hERG current change (%, negative = inhibition) at 10uM": -14.9},
      {"smiles": "Cc1cccc(NC(=O)CCN2CCCC(C)C2)c1.Cl", "note": "(centres unmarked)", "hERG current change (%, negative = inhibition) at 10uM": 1.45},
      {"smiles": "COc1ccc(C(=O)Nc2ccc(NC(=O)c3ccccc3)cc2)cc1S(=O)(=O)N1CCOCC1", "hERG current change (%, negative = inhibition) at 10uM": 16.6},
      {"smiles": "Cc1ccc(NC(=O)CCN2C(=O)C3C4CCC(C4)C3C2=O)cc1[N+](=O)[O-]", "note": "(centres unmarked)", "hERG current change (%, negative = inhibition) at 10uM": -0.749},
      {"smiles": "CCOC(=O)Cn1c2c(c(=N)c3c1CCC3)CCCC2.Cl", "hERG current change (%, negative = inhibition) at 10uM": 18.5},
      {"smiles": "COc1ccc(-c2nc3ccccc3c(=O)n2CCCn2ccnc2)cc1", "hERG current change (%, negative = inhibition) at 10uM": -49},
      {"smiles": "Cl.OCCN1CCN(CC/C=C2/c3ccccc3Sc3ccc(Cl)cc32)CC1", "hERG current change (%, negative = inhibition) at 10uM": -68.8},
      {"smiles": "Cc1occc1C(=O)N1CCN(Cc2ccccc2)CC1", "hERG current change (%, negative = inhibition) at 10uM": -1.16},
      {"smiles": "O=C(Cn1ncc2c(=O)oc3ccccc3c21)N1CCN(c2ccccn2)CC1", "hERG current change (%, negative = inhibition) at 10uM": -41}
    ]}
  ]
}
